Values joined by “and” are separate entries in the source; they are usually repeats but may differ in a detail not shown here. Equal entries are not always repeated. Inconclusive results are not listed. A number with no mark means an inactive call. Active and inactive are the calls of the source. Calls follow the shape of the dose curve; as a rule, active = well fitted cell-killing curve with a large enough effect in the repeat runs; inconclusive = weak or mixed curves, or effect the other way; inactive = no such curve, though single readings can be large or run the other way.

Here are results for 33 compounds from PubChem BioAssay (Tox21).
% is scaled to controls: 0 for no effect and ±100 for the full control effect.

The nature of the first experiment: qHTS assay to identify small molecule antagonists of the glucocorticoid receptor (GR) signaling pathway - cell viability counter screen (AID 720693). Also: nearly all actives have a fitted effect of over 55% in size. The conditions noted are these: GR-bla HeLa viability, CellTiter-Glo luminescence, 18 h, with 5 nM dexamethasone present; series mostly up to 58.5 µM; viability change, negative = cytotoxic: at the top concentration. For orientation: qHTS replaces the single test concentration by a dilution series.
Turning to `CC(=O)[O-].CC(=O)[O-].CC(=O)[O-].[Sb+3]`, the viability change, negative = cytotoxic is -0.477% [at 7.04 µM].

In the case of `NC1CCC(CC2CCC(N)CC2)CC1` (stereo not given), the “viability change, negative = cytotoxic” value is -0.878%.

Regarding `CCCC[N+]1(C)CCCC1` (tested in a mixture with another compound), the “viability change, negative = cytotoxic” value is 5.5% [at 78.9 µM].

As for `O=C(Nc1ccc(F)cc1F)c1cccnc1Oc1cccc(C(F)(F)F)c1`, the “viability change, negative = cytotoxic” value was -3.44% [at 78.9 µM].

Take `CC(C)=CC1C(C(=O)OC(C#N)c2cccc(Oc3ccccc3)c2)C1(C)C` (stereo not given): the “viability change, negative = cytotoxic” value is -3.67%.

For the compound `C#CC1(O)CCCCC1`, the “viability change, negative = cytotoxic” value was 0.0351%.

Turning to `C=Cc1cccc(CCl)c1`, the “viability change, negative = cytotoxic” value is 8.99% [at 78.9 µM].

For `CCC(C)c1cccc(C(C)CC)c1O` (stereo not given), the “viability change, negative = cytotoxic” value was -10.2%.

On to `C[C@H]1[C@H](c2ccc(Cl)cc2)SC(=O)N1C(=O)NC1CCCCC1`, for which the “viability change, negative = cytotoxic” value is -18.7%.

`N#Cc1ccc(N(CC(N)=O)CC(F)(F)F)cc1C(F)(F)F`: the “viability change, negative = cytotoxic” value is -1.61%.

For the compound `O=C(Cl)c1ccccc1F`, the “viability change, negative = cytotoxic” value is -0.633%.

Take `CCOC(=O)Cc1ccccc1`: the “viability change, negative = cytotoxic” value was 10.8%.

With `Brc1cccc(-c2ccccc2)c1`, the “viability change, negative = cytotoxic” value is -0.47% [at 78.9 µM].

Turning to `CC(C)Br`, the “viability change, negative = cytotoxic” value is -8.84%.

On to `c1csc(-c2ccc(-c3cccs3)s2)c1`, for which the “viability change, negative = cytotoxic” value is 0.298%.

With `CC(=O)C(Cl)C(=O)N(C)C` (stereo not given), the “viability change, negative = cytotoxic” value was 0.558%.

Consider `ClC(Cl)C(Cl)(Cl)Cl`, for which the “viability change, negative = cytotoxic” value is -1.18%.

`CC(C)C(Br)C(=O)NC(N)=O` (stereo not given): the “viability change, negative = cytotoxic” value is 6.17%.

The next experiment in a line: qHTS assay for identifying genotoxic compounds that show differential cytotoxicity against isogenic chicken DT40 cell lines with known DNA damage response pathways - wild type cell line (AID 743012). Also: nearly all actives have a fitted effect of over 60% in size. Also: potency is read from the fitted curve at half-maximal effect. The conditions noted are these: DT40 wild type chicken cells viability, CellTiter-Glo, 40 h; series mostly up to 68.4 µM; activity change, negative = cytotoxicity: at the top concentration. In outline:
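Parental DNA repair-proficient DT40 cells, 300 per well, were pre-incubated ~0.5 h at 37 C/5% CO2, pin-dosed with compounds in DMSO, then incubated 40 h. Viability was read as CellTiter-Glo luminescence after 30 min at room temperature.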
Regarding `Cc1c([N+](=O)[O-])c(C)c([N+](=O)[O-])c(C(C)(C)C)c1[N+](=O)[O-]`, the Potency is 68.6 µM (active).

In the case of `N#CC(C#N)=NNc1cccc(Cl)c1`, the Potency was 2.73 µM (active).

In the case of `Brc1ccc(Oc2ccc(Br)cc2Br)c(Br)c1`, the “activity change, negative = cytotoxicity” value was -0.903%.

Consider `CCOP(=O)(Sc1ccccc1)Sc1ccccc1`, for which the Potency was 24.3 µM (active).

Consider `c1ccc2c(c1)cc1ccc3cccc4ccc2c1c34`, for which the “activity change, negative = cytotoxicity” value is 14.4% [at 95 µM].

Turning to `O=C1C2(Cl)C3(Cl)C4(Cl)C(Cl)(Cl)C5(Cl)C3(Cl)C1(Cl)C5(Cl)C24Cl` (stereo not given), the Potency was 30.1 µM (active) and 29.3 µM (active).

As for `CC(C)N(C(=O)CCl)c1ccccc1`, the Potency was 21.7 µM (active) and 17.2 µM (active).

Turning to `CCNc1nc(NC(C)C(C)C)nc(SC)n1` (stereo not given), the Potency is 38.6 µM (active).

Turning to `CCCN`, the “activity change, negative = cytotoxicity” value was -0.299% [at 95 µM].

`CC(=O)[O-].CC(=O)[O-].CC(=O)[O-].[Sb+3]`: the activity change, negative = cytotoxicity is -1.26% [at 8.52 µM].

As to `Nc1cc(Cl)ccc1Cl`, the “activity change, negative = cytotoxicity” value was -1.72%.

As to `CN1CCc2cc3c(cc2C1O)OCO3` (stereo not given), the “activity change, negative = cytotoxicity” value is -2.36% [at 95 µM].

Consider `COP(=O)(OC)O/C(=C\Cl)c1cc(Cl)c(Cl)cc1Cl`, for which the Potency was 17.2 µM (active).

`CCCC[N+]1(C)CCCC1` (tested in a mixture with another compound): the “activity change, negative = cytotoxicity” value was 4.31% [at 95 µM].

Regarding `c1ccc2nc(N3CCNCC3)ccc2c1`, the Potency was 29.8 µM (active).

For `CCCCN(CCCC)C(=S)[S-].CCCCN(CCCC)C(=S)[S-].[Ni+2]`, the “activity change, negative = cytotoxicity” value was 4.22%.

Take `O=C(Nc1ccc(F)cc1F)c1cccnc1Oc1cccc(C(F)(F)F)c1`: the “activity change, negative = cytotoxicity” value was 1.19% [at 95 µM].

Consider `CC(C)=CC1C(C(=O)OC(C#N)c2cccc(Oc3ccccc3)c2)C1(C)C` (stereo not given), for which the “activity change, negative = cytotoxicity” value was -4.43%.

As to `CC1(C)C(C=C(Cl)Cl)C1C(=O)OC(C#N)c1ccc(F)c(Oc2ccccc2)c1` (stereo not given), the “activity change, negative = cytotoxicity” value was -21.6%.

With `C#CC1(O)CCCCC1`, the “activity change, negative = cytotoxicity” value was 5.05%.

In the case of `C=Cc1cccc(CCl)c1`, the “activity change, negative = cytotoxicity” value was -2.48% [at 95 µM].

For the compound `O=C(Cl)c1ccccc1F`, the “activity change, negative = cytotoxicity” value is 2.16%.

Regarding `CCOC(=O)Cc1ccccc1`, the “activity change, negative = cytotoxicity” value was 3.72%.

With `Brc1cccc(-c2ccccc2)c1`, the “activity change, negative = cytotoxicity” value was 2.36% [at 95 µM].

`CC(C)Br`: the “activity change, negative = cytotoxicity” value was -1.52%.

Turning to `c1csc(-c2ccc(-c3cccs3)s2)c1`, the Potency was 68.6 µM (active).

For `ClC(Cl)C(Cl)(Cl)Cl`, the “activity change, negative = cytotoxicity” value is -0.403%.
